Results as given in PubChem BioAssay.
Unmarked numbers belong to inactive results. The source made the active and inactive calls. Rule as the data show it: active = inhibition above about 42%; inactive = the rest.

Biological target: Nuclear receptor subfamily 5 group A member 2 (Homo sapiens) (UniProt O00482)
Experiment: NR5A2 activity suppression in reporter cells – cell-based, luminescence, confirmation (AID 651613);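 also: HEK293T cells co-transfected with LRH-1 and StAR promoter luciferase reporter; 0% = vehicle wells and 100% = parental cells lacking receptor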
Conditions: cell-based LRH-1 luciferase reporter, inverse agonism; at 3.6 µM; hits give high values

Nuclear receptor subfamily 5 group A member 2 (Homo sapiens), sequence (O00482 whole entry, looked up): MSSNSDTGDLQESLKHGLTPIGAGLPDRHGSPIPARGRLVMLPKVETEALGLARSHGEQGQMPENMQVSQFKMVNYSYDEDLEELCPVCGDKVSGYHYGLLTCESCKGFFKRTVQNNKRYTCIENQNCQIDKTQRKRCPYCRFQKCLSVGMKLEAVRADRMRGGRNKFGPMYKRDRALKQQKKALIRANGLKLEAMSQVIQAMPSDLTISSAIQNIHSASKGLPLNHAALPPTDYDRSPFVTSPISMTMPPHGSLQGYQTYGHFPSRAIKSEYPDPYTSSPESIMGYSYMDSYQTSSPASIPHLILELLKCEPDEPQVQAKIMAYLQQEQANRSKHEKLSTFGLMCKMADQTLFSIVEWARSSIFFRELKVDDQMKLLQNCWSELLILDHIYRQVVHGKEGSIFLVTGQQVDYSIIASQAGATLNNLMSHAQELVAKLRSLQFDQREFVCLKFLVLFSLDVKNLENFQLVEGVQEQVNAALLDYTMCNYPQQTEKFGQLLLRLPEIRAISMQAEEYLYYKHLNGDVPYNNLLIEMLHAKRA

Structure (SMILES)	inhibition
COc1ccc(-c2cc(C(F)F)n3ncc(C(=O)N4CCc5ccccc5C4)c3n2)cc1	58.3% (active)
Cc1cc(NCCCCCCCNc2cc(C)nc3cc([N+](=O)[O-])ccc23)c2ccc([N+](=O)[O-])cc2n1	26.2%
CC(=O)c1ccc(NC(=O)COc2ccccc2C(=O)Nc2ccccc2)cc1	54.9% (active)
CCN1CCN(c2ccc(S(=O)(=O)N3CCCCC3)cc2NC(=O)/C=C/c2ccc([N+](=O)[O-])cc2)CC1	61.8% (active)
O=C(NCc1cccnc1)c1ccc(NC(=O)c2ccc(Br)cc2)cc1	75.9% (active)
Cn1c(=O)c2c(nc(CN3CCOCC3)n2CC(=O)c2ccccc2)n(C)c1=O	-0.49%
c1ccc(-c2nc(NCc3cccnc3)c3oc4ccccc4c3n2)cc1	62.4% (active)
Cc1ccccc1C(=O)NC1CCN(CC(=O)Nc2ccc(Br)cc2)CC1	59.1% (active)
CN(C)S(=O)(=O)c1ccc(C(=O)NCc2ccc3[nH]c4c(c3c2)CCCC4)cc1	39.3%
COc1ccc(-c2nnc(NC(=O)c3ccc([N+](=O)[O-])o3)o2)c(OC)c1	63.4% (active)
Cc1cc(Cl)ccc1NC(=O)CN1C(=O)C(=O)N(C2CCCC2)C1=O	50.9% (active)
COc1ccc(N2CCN(C(=O)c3ccc(CNS(=O)(=O)c4cccc(OC)c4)cc3)CC2)cc1	27.8%
CCC(NC(=O)c1cc(COc2cc(C)c(Cl)c(C)c2)on1)c1ccncc1 (stereo not given)	52.5% (active)
O=C(CCl)Nc1ccc2c(c1)OCO2	60.3% (active)
C/C(=N\NC(N)=S)C1(C)CCCCC1	57.1% (active)
COc1ccc(N2C(=O)C(Cl)=C(N3CCOCC3)C2=O)cc1	34.9%
CCNc1cc(N2CCCC2)ccc1[N+](=O)[O-]	40.2%
CCOc1cc(S(=O)(=O)NCc2ccncc2)ccc1Cl	56.6% (active)
Cc1nc2cc(N3CCCCC3)c(NC(=O)c3cccnc3)cc2c(=O)n1Cc1ccccc1	57.6% (active)
CCCN(CC(=O)Nc1ccc(C(C)=O)cc1)CC(=O)Nc1ccccc1C	62.4% (active)

Structure (SMILES)	inhibition
COc1ccc(NC(=O)COC(=O)CNC(=O)c2cc(OC)c(OC)c(OC)c2)cc1	42.9% (active)
N#Cc1c2c(c(NCCOCCO)n3c1nc1ccccc13)CCCC2	40.5%
Cc1cc(OCC(=O)N2CCC(O)CC2)c2c(C)cc(=O)oc2c1	44.8% (active)
O=C(COc1ccc(Nc2ccccc2)cc1)Nc1ccncc1	52.8% (active)
O=C(Nc1ccc2oc(-c3ccncc3)nc2c1)c1ccc([N+](=O)[O-])o1	63.7% (active)
COc1ccc(-c2cc(-c3ccc(O)cc3)nc(N)c2C#N)cc1	58.3% (active)
CCN(Cc1ccccc1)c1ccc(/C=N/NC(=O)c2cccc(S(=O)(=O)N3CCOCC3)c2)cc1	66.8% (active)
Cc1ccc(NC(=O)CN2C(=O)NC(C)(CC(C)C)C2=O)c(Br)c1 (stereo not given)	55.1% (active)
NC(=O)C1CCN(C(=O)COc2ccc3c4c(c(=O)oc3c2)CCC4)CC1	42.7% (active)
CCOc1cc(/C=N/Nc2nnc(C)n2N)ccc1O	18.2%
O=C(COC(=O)c1ccc[n+]([O-])c1)Nc1ccc([N+](=O)[O-])cc1Cl	59.4% (active)
CCOc1ccc(S(=O)(=O)Nc2nc3ccccc3nc2N2CCN(C)CC2)cc1	27.2%
COc1ccc(OC)c(NS(=O)(=O)c2ccc(SC)cc2)c1	55% (active)
O=C(c1ccc([N+](=O)[O-])o1)N1CCN(c2nc3c(Cl)cccc3s2)CC1	64.6% (active)
O=C(Nc1cc(Cl)ccc1-n1cncn1)c1ccc([N+](=O)[O-])o1	61.9% (active)
COc1cc(C2c3cc4c(cc3OC(Nc3ccc(C(=O)O)cc3)C2C)OCO4)cc(OC)c1OC (stereo not given)	49.7% (active)
O=C(N/N=C/c1ccc(Sc2ccccn2)o1)c1cccc([N+](=O)[O-])c1	44.3% (active)
c1ccc(-n2nnnc2-c2cccc3ccccc23)cc1	52.5% (active)
CCCCCCCn1ccc(=N)cc1	86.7% (active)
CC(/C=C(\NC(=O)c1ccccc1)C(=O)N=Nc1c(O)[nH]c2ccc(C)cc12)=C\c1ccccc1	31.7%
